{"source": "the supplement of paper PMC12350171", "note": "Where a name gives a salt, the structure may show the parent alone.", "data": [{"system": "Haemophilus parainfluenzae", "test": "growth AUC normalised to DMSO control (fraction of control); higher = less growth inhibition, active = hit call of the paper", "conditions": "20 µM;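 active = AUC significantly below DMSO controls by Student t-fit with adjusted P under 0.01; inactive = not significantly reduced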", "outline": "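Pathogens passaged twice anaerobically were inoculated at a starting OD578 of 0.01 into pre-reduced mGAM plates with drug at 20 μM and 1% DMSO, sealed with breathable membranes. Haemophilus parainfluenzae medium was supplemented with hemin and NAD. OD578 was read hourly for 24 h, with three biological replicates. Growth-curve AUC was computed by the trapezoidal rule up to the exponential-to-stationary transition and normalised to DMSO controls on the same plate.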", "values": [{"smiles": "CCCCN(CCCC)CCC(O)c1cc2c(Cl)cc(Cl)cc2c2cc(C(F)(F)F)ccc12", "note": "(stereo unspecified) [Halofantrine hydrochloride]", "growth AUC normalised to DMSO control": "1.06 (inactive)"}, {"smiles": "CC1(C)OC(=O)NC1=O", "note": "[Dimethadione]", "growth AUC normalised to DMSO control": "1 (inactive)"}, {"smiles": "Cc1cnc(NC(=O)C2=C(O)c3ccccc3S(=O)(=O)N2C)s1", "note": "[Meloxicam]", "growth AUC normalised to DMSO control": "0.968 (inactive)"}, {"smiles": "CNCCCC1c2ccccc2C=Cc2ccccc21", "note": "[Protriptyline hydrochloride]", "growth AUC normalised to DMSO control": "0.977 (inactive)"}, {"smiles": "c1ccc(-c2ccc(C(c3ccccc3)n3ccnc3)cc2)cc1", "note": "(stereo unspecified) [Bifonazole]", "growth AUC normalised to DMSO control": "0.998 (inactive)"}, {"smiles": "COc1cc2nc(N(C)CCCNC(=O)C3CCCO3)nc(N)c2cc1OC", "note": "(stereo unspecified) [Alfuzosin hydrochloride]", "growth AUC normalised to DMSO control": "1.03 (inactive)"}, {"smiles": "COc1ccccc1OCC(O)CN1CCN(CC(=O)Nc2c(C)cccc2C)CC1", "note": "(stereo unspecified) [Ranolazine]", "growth AUC normalised to DMSO control": "1.03 (inactive)"}, {"smiles": "CC[C@@H]1C(=O)OC[C@@H]1Cc1cncn1C", "note": "[Pilocarpine nitrate]", "growth AUC normalised to DMSO control": "0.981 (inactive)"}, {"smiles": "CNCCC=C1c2ccccc2CCc2ccccc21", "note": "[Nortriptyline hydrochloride]", "growth AUC normalised to DMSO control": "0.966 (inactive)"}, {"smiles": "CC1CNc2c(cccc2S(=O)(=O)N[C@@H](CCCNC(=N)N)C(=O)N2CC[C@@H](C)C[C@@H]2C(=O)O)C1", "note": "(stereo partly specified) [Argatroban]", "growth AUC normalised to DMSO control": "1.04 (inactive)"}, {"smiles": "NNCCc1ccccc1", "note": "[Phenelzine sulfate]", "growth AUC normalised to DMSO control": "1.02 (inactive)"}, {"smiles": "CN(C)CCOc1ccc(/C(=C(/CCCl)c2ccccc2)c2ccccc2)cc1", "note": "[Toremifene]", "growth AUC normalised to DMSO control": "0.997 (inactive)"}, {"smiles": "Cn1c(=O)c2c(ncn2CC(O)CO)n(C)c1=O", "note": "(stereo unspecified) [Diprophylline]", "growth AUC normalised to DMSO control": "0.994 (inactive)"}, {"smiles": "CN1CCN(c2c(F)cc3c(=O)c(C(=O)O)cn(CCF)c3c2F)CC1", "note": "[Fleroxacin]", "growth AUC normalised to DMSO control": "0.0399 (active)"}, {"smiles": "CNCCCN1c2ccccc2CCc2ccccc21", "note": "[Desipramine hydrochloride]", "growth AUC normalised to DMSO control": "0.979 (inactive)"}, {"smiles": "CN1CCCN=C1/C=C/c1cccs1", "note": "[Pyrantel tartrate]", "growth AUC normalised to DMSO control": "0.978 (inactive)"}, {"smiles": "CC(Oc1ccccc1)C(=O)N[C@@H]1C(=O)N2[C@@H]1SC(C)(C)[C@@H]2C(=O)O", "note": "(stereo partly specified) [Phenethicillin potassium salt]", "growth AUC normalised to DMSO control": "0.59 (active)"}, {"smiles": "CN(C)CCC[C@@]1(c2ccc(F)cc2)OCc2cc(C#N)ccc21", "note": "[Escitalopram oxalate]", "growth AUC normalised to DMSO control": "1.03 (inactive)"}, {"smiles": "CC1(C)O[C@@H]2[C@@H](CO[C@@]3(COS(N)(=O)=O)OC(C)(C)O[C@@H]23)O1", "note": "[Topiramate]", "growth AUC normalised to DMSO control": "1.03 (inactive)"}, {"smiles": "CO[C@H]1/C=C/O[C@@]2(C)Oc3c(C)c(O)c4c(O)c(c(/C=N/N5CCN(C6CCCC6)CC5)c(O)c4c3C2=O)NC(=O)/C(C)=C\\C=C\\[C@H](C)[C@H](O)[C@@H](C)[C@@H](O)[C@@H](C)[C@H](OC(C)=O)[C@@H]1C", "note": "[Rifapentine]", "growth AUC normalised to DMSO control": "0.0302 (active)"}, {"smiles": "CC(=O)NS(=O)(=O)c1ccc(N)cc1", "note": "[Sulfacetamide sodic hydrate]", "growth AUC normalised to DMSO control": "1.03 (inactive)"}, {"smiles": "CCC(=O)O[C@@H](O[P@](=O)(CCCCc1ccccc1)CC(=O)N1C[C@H](C2CCCCC2)C[C@H]1C(=O)O)C(C)C", "note": "[Fosinopril]", "growth AUC normalised to DMSO control": "1.02 (inactive)"}, {"smiles": "CC(CCc1ccc(O)cc1)NCCc1ccc(O)c(O)c1", "note": "(stereo unspecified) [Dobutamine hydrochloride]", "growth AUC normalised to DMSO control": "1.05 (inactive)"}, {"smiles": "Cc1cc(C)nc(NS(=O)(=O)c2ccc(N)cc2)n1", "note": "[Sulfamethazine sodium salt]", "growth AUC normalised to DMSO control": "0.999 (inactive)"}, {"smiles": "c1ccc(CC2=NCCN2)cc1", "note": "[Tolazoline hydrochloride]", "growth AUC normalised to DMSO control": "1.03 (inactive)"}, {"smiles": "Cc1scc2c1N(C(=O)CN1CCN(C)CC1)c1ccccc1NC2=O", "note": "[Telenzepine dihydrochloride]", "growth AUC normalised to DMSO control": "1 (inactive)"}, {"smiles": "NC[C@@H]1O[C@H](O[C@H]2[C@@H](O)[C@H](O[C@@H]3[C@@H](O)[C@H](N)C[C@H](N)[C@H]3O[C@H]3O[C@H](CN)[C@@H](O)[C@H](O)[C@H]3N)O[C@@H]2CO)[C@H](N)[C@@H](O)[C@@H]1O", "note": "[Neomycin sulfate]", "growth AUC normalised to DMSO control": "0.923 (inactive)"}, {"smiles": "NC(=O)c1cnccn1", "note": "[Pyrazinamide]", "growth AUC normalised to DMSO control": "0.979 (inactive)"}, {"smiles": "Cc1c(N)c(=O)n(-c2ccccc2)n1C", "note": "[Ampyrone]", "growth AUC normalised to DMSO control": "1 (inactive)"}, {"smiles": "CC(=O)SCC(Cc1ccccc1)C(=O)NCC(=O)OCc1ccccc1", "note": "(stereo unspecified) [Racecadotril]", "growth AUC normalised to DMSO control": "0.986 (inactive)"}, {"smiles": "C#Cc1cccc(Nc2ncnc3cc(OCCOC)c(OCCOC)cc23)c1", "note": "[Erlotinib]", "growth AUC normalised to DMSO control": "1.04 (inactive)"}]}]}
